Bioassay records (PubChem)
The list is not random: actives were taken first. Their share in the collection is about 3%.
IP6K1 inhibitor = Primary qHTS assay for small molecule inhibitors of Inositol hexaphosphate kinase 1 (IP6K1). Inositol hexakisphosphate kinase 1 (Homo sapiens), Q92551. IP6K1 kinase, ADP-Glo luminescence, 2 h; hits give low values. activity change, % (series mostly up to about 58 µM). 0.81% of 140,000 active. AID 1645851, 2021; in the data active = activity change below about -25%; note: % is set by controls: 0 for no effect and ±100 for the full control effect
Target sequence (Q92551 whole entry, looked up): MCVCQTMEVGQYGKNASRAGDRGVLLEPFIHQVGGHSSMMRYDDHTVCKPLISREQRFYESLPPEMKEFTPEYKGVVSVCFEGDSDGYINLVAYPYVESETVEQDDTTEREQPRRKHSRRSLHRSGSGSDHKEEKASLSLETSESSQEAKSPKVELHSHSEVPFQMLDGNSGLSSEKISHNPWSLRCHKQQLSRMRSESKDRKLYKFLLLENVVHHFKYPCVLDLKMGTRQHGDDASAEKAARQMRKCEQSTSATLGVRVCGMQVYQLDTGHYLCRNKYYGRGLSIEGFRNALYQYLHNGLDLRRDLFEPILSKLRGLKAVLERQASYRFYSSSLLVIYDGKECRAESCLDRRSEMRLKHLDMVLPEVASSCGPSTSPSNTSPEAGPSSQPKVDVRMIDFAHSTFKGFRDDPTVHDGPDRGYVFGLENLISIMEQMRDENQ
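ADP-Glo luminescence measures ADP made by human IP6K1 during a 2 h RT reaction with ATP/IP6 (mix at 1.3 mM/130 uM); top library doses 57.5 and 19.1 uM final.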
SNCA expr inhib = Primary qHTS assay for inhibitors of alpha-synuclein gene (SNCA) expression | 0.17% of 140,000 active | AID 1671194, 2021 | Potency, µM (top dose mostly 57.2 µM), for the others: at the highest dose activity change, negative = inhibition, hits mostly inhibitors | HEK-293 SNCA-luciferase knock-in, luminescence, 24 h;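 note: potency is the fitted concentration of half-maximal effect; plate controls were DMSO cells for no effect and cell-free wells for full effect; nearly all actives have a fitted effect of over 45% in size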
HEK293 viab = GF-AFC viability counterscreen for inhibitors of alpha-synuclein gene (SNCA) expression. 0.12% of 150,000 active. HEK-293-SNCA-luc viability, GF-AFC fluorescence, 24 h. Potency, µM (highest dose often 57.1 µM), for the others: at the highest dose activity change, negative = cytotoxicity, usual class: cytotoxic. AID 1671193, 2021;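 note: potency is the fitted concentration of half-maximal effect; 0% = DMSO-treated cells and -100% = medium-only wells without cells; nearly all actives have a fitted effect of over 30% in size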
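Cytotoxicity counterscreen: after 24 h compound treatment of genome-edited SNCA-luciferase HEK-293 cells, live-cell protease substrate GF-AFC read by fluorescence after 30 min; activity scaled between DMSO (0%) and medium-only (-100%), curves Hill-fitted.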
KDM5B inh = Primary screen for KDM5B Histone Demethylases FDH-coupled qHTS; Lysine-specific demethylase 5B (Homo sapiens), Q9UGL1; KDM5B demethylase, FDH-coupled NADH fluorescence (FDH is formaldehyde dehydrogenase); Potency, µM (series often up to 57.7 µM), usual class: inhibitors; 2.6% of 220,000 active; AID 1347165, 2019; note: potency is the fitted concentration of half-maximal effect; 0% is about no effect; nearly all actives have a fitted effect of over 70% in size
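Compound dilutions met 200 nM (final) KDM5BΔAP for 10 min at room temperature before substrate addition. The substrate mix held 12.5 µM H3K4me3 with cofactors 25 µM α-ketoglutarate and 50 µM Fe²⁺. NADH signal gain over 30 min defined activity.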
* = called active by the depositor; i = inactive; ? = inconclusive; nt = no result shown; [ ] = dose if it differs, or a comment. Unless noted, calls come from the whole dose curve; as a rule, active = well fitted curve in the direction sought with a large enough effect; inconclusive = small, poorly fitted or top-dose-only effect, or another doubt; inactive = no such curve, though single readings can be large; an effect the other way counts as inactive or inconclusive.

SMILES | IP6K1 inhibitor | SNCA expr inhib | HEK293 viab | KDM5B inh
CCCc1noc(-c2ccn3c(CNC(=O)c4ccco4)nnc3c2)n1 | 29 | -29% | -10% | 28µM*
CCNC(=O)c1cccc(NC(=O)C2CCCC2)c1 | nt | nt | nt | i
COC(=O)[C@@H]1Cc2c([nH]c3ccccc23)[C@H]2C[C@@H](N3CCOCC3)C[C@@H](c3ccc(C(F)(F)F)cc3)N21 | -8 | ? | -22% | ?
O=C(c1cc2c(s1)CCCC2)N1CCc2c(nc3cc(-c4ccccc4)[nH]n3c2=O)C1 | 30 | 1% | -2% | i
CCN(CC)c1cc(CCC(=O)N2CCN(c3ccc(Cl)cc3)CC2)ccn1 | -1 | -20% | 0% | ?
Cc1noc2c(-c3cccnc3NCCN(C)C)cc(-c3ccccc3)nc12 | -9 | 2%[87.6 µM] | -13%[87.6 µM] | ?
Cc1ccc(OCc2nc(-c3ccc(C(=O)NCc4ccc(OC(C)C)cc4)cc3)oc2C)cc1 | -11 | -24% | -3% | ?
COCc1ccc2c(c1)c(OC(C)(C)C(=O)NCCCn1ccnc1)nn2CCC(C)C | 5 | 28% | 4% | 35µM*
COc1ccc(-c2nc(C3CC3)nc3c2CCN(Cc2cccn2C)CC3)cc1 | 2 | ? | ? | 50µM*
Cc1cc(-c2cccc(CCOc3cnc4c(ccn4CC(=O)O)c3)c2)ccn1 | -5 | 8%[87.6 µM] | 0%[87.6 µM] | 35µM*
CCN1CC(c2ccccc2)CC2(CCN(C(=O)CCn3cccn3)CC2)C1 (stereo not given) | 3 | 19% | -3% | i
O=C(NCc1nnc2c(-c3nc(C4CC4)no3)cccn12)c1ccc(F)cc1Cl | 0 | 4% | -4% | 20µM*
O=C(NCc1ccc(Cl)cc1)c1ccn2nccc2c1 | -13 | 25%[87.6 µM] | 7%[87.6 µM] | 35µM*
COc1ccc(-c2nccc3c(=O)cc(N4CCOCC4)oc23)cn1 | -5 | 18%[87.6 µM] | -7%[87.6 µM] | 35µM*
O=C(NCc1cccc(F)c1)N1CCc2nc3cc(-c4ccccc4)[nH]n3c(=O)c2C1 | 12 | ? | 17% | 13µM*
CS(=O)(=O)c1ncc(Cl)c(C(=O)N(Cc2ccc(Cl)cc2)Cc2ccco2)n1 | -13 | ? | 2.5µM* | ?
O=C(NCC(F)(F)F)c1cc(C2CC2)nc2onc(C3CCNC3)c12 (stereo not given) | 1 | ? | 7% | 89µM*
COc1ccccc1-c1ccc(C(=O)N2CCC(C(=O)NCc3ccc(F)cc3)CC2)cc1 | 19 | 10% | 7%[12.5 µM] | nt
COc1ccc(-c2nc3c(C)cccc3cc2CN2CC[C@@H](O)C2)cc1 | 2 | 22% | ? | 18µM*
Cc1ccc(Cn2cc(-c3ccncc3)cc2C(=O)NCC2CC2)cc1 | 0 | 10% | 3% | 35µM*
Cc1ccc(F)cc1-c1nccc2c(=O)cc(N(C)C)oc12 | -8 | 2%[87.6 µM] | 6%[87.6 µM] | 40µM*
Cc1cc(Nc2cc(N3CCN(C)CC3)nc(/C=C/c3ccccc3)n2)n[nH]1 | -2 | nt | 30µM* | nt
CCNC(=O)c1ccc2c(c1)C1(CCN(CC3CC3)C1)CN2Cc1ccccc1 (stereo not given) | 11 | 2%[87.6 µM] | -6%[87.6 µM] | 35µM*
Fc1ccc2nc([C@H]3CCN(Cc4ccc(F)c(F)c4)C3)[nH]c2c1 | 4 | -14%[87.6 µM] | -22%[87.6 µM] | i
CN1CCC2(C1)CN(Cc1ccccc1)c1ccc(C(=O)NCC3CC3)cc12 (stereo not given) | 1 | 30%[87.6 µM] | 9%[87.6 µM] | 35µM*
SMILES | IP6K1 inhibitor | SNCA expr inhib | HEK293 viab | KDM5B inh
COc1cccc(CC(=O)N2CCC3(CC2)CN(c2ncccn2)CC3CO)c1 (stereo not given) | 5 | -21% | 13% | ?
Cn1ccc(NC(=O)c2ccc3c(c2)NC(C)(CNCc2ccccc2)CO3)n1 (stereo not given) | -1 | ? | ? | ?
Cc1ccc(CN2CCc3nc(C(=O)Nc4ccc(Cl)cc4)oc3CC2)cc1 | -6 | -17%[87.6 µM] | -4%[87.6 µM] | 35µM*
Cc1noc(-c2cccn3c(CNC(=O)c4cccc(N(C)C)c4)nnc23)n1 | 1 | 132% | -7% | ?
Cc1nnn2c(C(=O)N(C)C)cccc12 | 8 | 22%[87.6 µM] | -10%[87.6 µM] | ?
CNCCN1C(=O)CC[C@H]2CN(C(=O)c3ccc(Cl)cn3)CC[C@H]21 | 6 | -2% | 9% | i
COc1cccc(-c2ccc(C(=O)NCCCn3ccnc3C(C)C)cn2)c1 | 23 | 19% | 2% | 28µM*
COc1ccc(OC)c(NC(=O)N(C)CCc2noc(C(=O)NCc3ccccc3)n2)c1 | nt | nt | nt | i
N#CC1CCN(C(=O)c2nc(-c3cccc(C(F)(F)F)c3)c3ccccn23)CC1 | 1 | -15% | -20% | 14µM*
CC[C@H]1CN2CCc3cc(OC)c(OC)cc3[C@H]2C[C@@H]1C[C@@H]1NCCc2cc(OC)c(OC)cc21 | nt | 0.61µM* | ? | nt
Cc1nnc(NC(=O)NCC(C)(C)N2CCN(C)CC2)s1 | nt | nt | nt | i
COc1cccc(CNC(=O)Cn2cccc2-c2nc(-c3ccc4c(c3)OCO4)no2)c1 | 21 | 4% | 0% | 28µM*
O=S(=O)(C/C=C/c1ccccc1)Cc1coc(-c2ccc(F)cc2)n1 | nt | nt | nt | i
c1ccc(-c2ccc(CN3CCNCC3)s2)cc1 | nt | nt | nt | i
CS(=O)(=O)NCCc1ccc(CC2CCN(C(=O)CC3CCCC3)CC2)cc1 | 12 | -30% | -4% | nt
O=C(N[C@@H]1CN(c2ncccn2)C[C@H]1CO)c1c(F)cccc1F | 2 | 15% | 0% | ?
COCc1cccc(-c2ccc3ncn(-c4ccc(F)cc4F)c(=O)c3n2)c1 | 7 | 12%[87.6 µM] | 3%[87.6 µM] | 32µM*
Cc1nn2c(c1-c1ccnn1C(C)C)N(Cc1cccc(C#N)c1)CCC2 | 12 | 2.8µM* | ? | ?
COc1ccc(-c2cc(-c3c(C)noc3C)cc3c2C(=O)N(C)C3)cn1 | 16 | -16%[87.6 µM] | -15%[87.6 µM] | 32µM*
CN(CC(=O)N1CCCn2nc(-c3cccc(C(F)(F)F)c3)cc2C1)S(=O)(=O)c1ccc2c(c1)oc(=O)n2C | 5 | ? | -19% | nt
c1cn(-c2ccc(Oc3nn[nH]n3)cc2)c(-c2cc3n(n2)CCNC3)n1 | 2 | -25% | 16% | 18µM*
COCCCNc1ncnc2sc3c(c12)CCNC3 | 2 | ? | 1% | 25µM*
COc1ccc(CN2C(=O)COC[C@@H]2[C@H](O)c2ccc(NC(=O)c3ccc(C(C)(C)C)cc3)cc2)cc1 | -4 | 4% | ? | ?
COc1ccc(C)cc1NC(=O)c1ccccc1OCC(N)=O | nt | nt | nt | i
COc1ccc(-c2ccc3nnc(CNC(=O)c4cc(Cl)ccc4F)n3n2)cc1 | -13 | 3% | 15% | 28µM*
